The values below come from PubChem BioAssay (Tox21).

Experiment [1] is described as follows: qHTS assay to identify small molecule agonists or antagonists of the thyroid stimulating hormone receptor (TSHR) signaling pathway - wild type cell line counter screen (AID 1259384; calls by dose curve). An outline of the steps:
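Wild-type Hek293 cells, 800/well, 18 h at 37C, then compound with Ro20-1724 for 30 min RT. cAMP by HTRF (cAMP-d2/anti-cAMP cryptate), 1 h RT, fluorescence read. 15 concentrations, triplicates.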

Experiment [2] addresses Thyrotropin receptor (Homo sapiens) (UniProt P16473). The experiment is described as follows: qHTS assay to identify small molecule antagonists of the thyroid stimulating hormone receptor (TSHR) signaling pathway (AID 1259385; calls by dose curve; also: nearly all actives have a fitted effect of over 20% in size). An outline of the steps: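 TSHR-HEK293 cells (800/well) plated 18 h, then compounds with Ro20-1724 and TSH at 1.5 ng/mL final, 30 min at room temperature. cAMP quantified by HTRF (cAMP-d2/anti-cAMP-cryptate, 1 h); 15 concentrations in triplicate.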
(In qHTS, concentration-response curves come from the screen itself.)

Experiment [3] can be described thus: qHTS assay to identify small molecule agonists of the estrogen receptor alpha (ER-alpha) signaling pathway in the presence of an antagonist - cell viability counter screen (AID 1259386).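 Also: cells exposed to compounds for 22 h at 37 °C before the viability read; nearly all actives have a fitted effect of over 30% in size.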 Also: potency is read from the fitted curve at half-maximal effect. The essentials:
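Using estrogen-depleted VM7Luc4E2 cells, the 15-concentration compound series was applied together with 10.0nM ICI-182,780 and incubated 22hr at 37C/5% CO2. Cell viability was then scored by CellTiter-Fluor.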

Experiment [4] has as its target Progesterone receptor (Homo sapiens) (UniProt P06401). The experiment is described as follows: qHTS assay to identify small molecule agonists of the progesterone receptor (PR) signaling pathway (AID 1346784; calls by dose curve; also: nearly all actives have a fitted effect of over 30% in size). An outline of the steps:
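Agonist qHTS: compounds pinned onto 3,000 PR-UAS-bla HEK 293T cells per well in charcoal-stripped serum medium, 16hr at 37C, then beta-lactamase activity measured by LiveBLAzer FRET fluorescence after 2 hours at room temperature.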

Experiment [5] in a line: qHTS assay to identify small molecule antagonists of the progesterone receptor (PR) signaling pathway - cell viability counter screen (AID 1346798). Also: nearly all actives have a fitted effect of over 50% in size. Also: potency is read from the fitted curve at half-maximal effect. An outline of the steps: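 Cytotoxicity read as CellTiter-Glo luminescence (30 min, room temperature) in the same wells as the beta-lactamase readout. HEK293T PR-UAS-bla cells in charcoal-stripped 2% FBS received compound and R5020, then 16 h at 37C, 5% CO2.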

Experiment [6] can be described thus: qHTS assay to identify small molecule agonists of the progesterone receptor (PR) signaling pathway - cell viability counter screen (AID 1346799; calls by dose curve; also: nearly all actives have a fitted effect of over 45% in size). An outline of the steps:
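Cytotoxicity measured by CellTiter-Glo luminescence (30 min, RT) in the same wells as the PR beta-lactamase agonist read. Those HEK293T cells had 16 h compound treatment at 37 C in 2% charcoal-stripped FBS medium.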

Experiment [7] is described as follows: qHTS assay to identify small molecule antagonists of the TGF-beta/Smad signaling pathway - cell viability counter screen (AID 1346824). Also: nearly all actives have a fitted effect of over 50% in size. An outline of the steps: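 SBE-bla HEK 293T cells, incubated overnight, then compound plus 0.25 ng/mL TGF-beta1 (stock added) for 5 hr at 37 C. Viability was read in the same wells by CellTiter-Glo luminescence after 30 min at room temperature.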

Experiment [8] in a line: qHTS assay to identify small molecule agonists of the TGF-beta/Smad signaling pathway - cell viability counter screen (AID 1346829). Also: top concentration of the series differs between compounds; nearly all actives have a fitted effect of over 45% in size. The essentials:
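Luminescence from CellTiter-Glo, read after a 30 min room-temperature incubation, gives cell viability of SBE-bla HEK 293T cells treated 5 hr with compounds at 37 C.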

The nature of experiment [9]: qHTS assay to identify small molecule agonists of the TGF-beta/Smad signaling pathway (AID 1346859; active = well fitted activation curve with a large enough effect in the signal ratio in the repeat runs, not every such curve was filed as active; the % refers to the signal ratio; also: series mostly up to about 77 µM). The essentials:
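Fluorescence (ex 405 nm; em 460 and 530 nm) was read 2 h after LiveBLAzer FRET substrate at RT. The preceding compound treatment of overnight-plated SBE-bla HEK293T cells lasted 5 h at 37 C.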

Experiment [10] addresses Thyrotropin-releasing hormone receptor (Homo sapiens) (UniProt P34981). The experiment is described as follows: qHTS assay to identify small molecule agonists of the thyrotropin-releasing hormone receptor (TRHR) signaling pathway (AID 1346891; calls by dose curve; also: series mostly up to about 58 µM). An outline of the steps:
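Agonist-mode intracellular calcium readout: kinetic fluorescence over 3 min at 1 s intervals after compound addition to TRHR-HEK293 cells (18 h seeded, 2 h dye-loaded at 37 C). Fifteen concentrations, triplicates.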

Experiment [11] can be described thus: Human pregnane X receptor (PXR) small molecule agonists, qHTS cell viability counter screen (AID 1346977). Also: nearly all actives have a fitted effect of over 50% in size. Also: potency is read from the fitted curve at half-maximal effect. The essentials: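 Same-well viability read: CellTiter-Fluor added after 23 hr compound exposure, fluorescence measured 1 hr later. Cells were PXR-Luc HepG2 seeded at 2,000/well in 5% charcoal-stripped FBS medium, rested 5 hr before dosing at 37 C.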
The nature of experiment [12]: Caspase-3/7 induction in HepG2 cells by small molecules, qHTS assay (AID 1346978). Also: nearly all actives have a fitted effect of over 15% in size. An outline of the steps:
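Wild-type HepG2 cells, 2,000/well, settled 5 hr at 37 C and 5% CO2, then compound-treated for 17 hr; caspase-3/7 activity read by luminescent Caspase-Glo 3/7 after 30 min at room temperature.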

Experiment [13] can be described thus: Caspase-3/7 induction in CHO-K1 cells by small molecules, qHTS assay (AID 1346980). Also: nearly all actives have a fitted effect of over 15% in size. Also: potency is read from the fitted curve at half-maximal effect. The essentials:
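Wild-type CHO-K1 cells exposed to compounds for 17hr at 37 C, 5% CO2. Caspase-3/7 activity then measured by Caspase-Glo 3/7 luminescence after 30min at room temperature.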

Experiment [14] concerns the target Progesterone receptor (Homo sapiens) (UniProt P06401). Kind of experiment: qHTS assay to identify small molecule antagonists of the progesterone receptor (PR) signaling pathway (AID 1346795; active = well fitted inhibition curve with a large enough effect in the signal ratio in the repeat runs, not every such curve was filed as active; the % refers to the signal ratio; also: potency is read from the fitted curve at half-maximal effect). An outline of the steps: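 Antagonist mode with agonist R5020 at 1 nM final and 16 hr incubation at 37C. Reporter was beta-lactamase driven by UAS in HEK293T (PR-UAS-bla), 2% charcoal-stripped serum; signal from LiveBLAzer FRET substrate, 2 hr at room temperature.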

Experiment [15] deals with Thyrotropin-releasing hormone receptor (Homo sapiens) (UniProt P34981). The experiment is described as follows: qHTS assay to identify small molecule antagonists of the thyrotropin-releasing hormone receptor (TRHR) signaling pathway (AID 1346877; active = well fitted inhibition curve with a large enough effect in the repeat runs, not every such curve was filed as active; also: series mostly up to about 51 µM). An outline of the steps: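 Calcium signal in dye-loaded TRHR/HEK293 cells; compounds added 5 min before TRH (1 nM final); fluorescence monitored 3 min at 1 s steps.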
Sequence of Thyrotropin-releasing hormone receptor (Homo sapiens) (P34981 whole entry, looked up): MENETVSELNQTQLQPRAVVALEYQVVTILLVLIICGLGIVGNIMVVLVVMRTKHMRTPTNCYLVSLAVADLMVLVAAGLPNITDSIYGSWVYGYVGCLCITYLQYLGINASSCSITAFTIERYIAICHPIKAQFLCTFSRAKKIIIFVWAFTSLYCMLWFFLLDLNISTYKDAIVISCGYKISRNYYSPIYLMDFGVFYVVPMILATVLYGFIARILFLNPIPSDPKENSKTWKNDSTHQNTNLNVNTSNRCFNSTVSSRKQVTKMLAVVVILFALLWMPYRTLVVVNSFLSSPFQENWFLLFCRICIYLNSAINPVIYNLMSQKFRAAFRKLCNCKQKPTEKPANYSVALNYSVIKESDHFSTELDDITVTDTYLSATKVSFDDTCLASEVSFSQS

In experiment [16] the target is Estrogen receptor (Homo sapiens) (UniProt P03372). The experiment is described as follows: qHTS assay to identify small molecule agonists of the estrogen receptor alpha (ER-alpha) signaling pathway in the presence of an antagonist (AID 1259383; calls by dose curve; also: top concentration of the series differs between compounds; nearly all actives have a fitted effect of over 15% in size). The essentials: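 Luminescent ERE-luciferase reporter, VM7Luc4E2 cells (endogenous ER-alpha); 10.0nM ICI-182,780 final; 15-point compound titration; 22hr at 37C; ONE-Glo, 30min RT.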
Sequence of Estrogen receptor (Homo sapiens) (P03372 whole entry, looked up): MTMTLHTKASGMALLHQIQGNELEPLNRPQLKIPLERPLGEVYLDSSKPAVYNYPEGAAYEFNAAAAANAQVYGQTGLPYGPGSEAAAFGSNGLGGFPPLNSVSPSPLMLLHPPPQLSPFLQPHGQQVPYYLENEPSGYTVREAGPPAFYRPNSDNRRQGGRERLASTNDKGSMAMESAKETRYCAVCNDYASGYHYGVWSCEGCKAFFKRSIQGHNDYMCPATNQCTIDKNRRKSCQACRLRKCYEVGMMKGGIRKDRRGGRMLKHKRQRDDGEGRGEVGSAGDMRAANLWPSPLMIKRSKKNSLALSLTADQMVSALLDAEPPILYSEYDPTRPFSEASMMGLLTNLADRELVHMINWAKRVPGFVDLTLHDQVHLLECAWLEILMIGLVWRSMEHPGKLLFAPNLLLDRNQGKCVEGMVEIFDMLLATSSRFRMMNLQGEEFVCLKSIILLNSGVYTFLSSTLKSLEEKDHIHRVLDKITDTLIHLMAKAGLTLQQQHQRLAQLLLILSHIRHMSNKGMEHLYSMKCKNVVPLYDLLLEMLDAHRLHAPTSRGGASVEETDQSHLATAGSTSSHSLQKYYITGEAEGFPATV

The nature of experiment [17]: Caspase-3/7 induction in HepG2 cells by small molecules, qHTS cell viability counter screen (AID 1346981). Also: nearly all actives have a fitted effect of over 30% in size. Also: potency is read from the fitted curve at half-maximal effect. The essentials: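 After a 5-hr attachment period at 37 C and 5% CO2, wild-type HepG2 cells received compounds in DMSO. Sixteen hours later CellTiter-Fluor was dispensed and the fluorescent signal quantified after a further hour.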
Experiment [18] is described as follows: Caspase-3/7 induction in CHO-K1 cells by small molecules, qHTS cell viability counter screen (AID 1346979). Also: potency is read from the fitted curve at half-maximal effect; nearly all actives have a fitted effect of over 35% in size. The essentials: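 Cytotoxicity counter screen: CellTiter-Fluor added to compound-treated wild-type CHO-K1 cells at 16 h (37C, 5% CO2), fluorescence measured 1 h later; same wells as caspase-3/7 measurement.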
For experiment [19], the target named is Nuclear receptor subfamily 1 group I member 2 (Homo sapiens) (UniProt O75469). Kind of experiment: Human pregnane X receptor (PXR) small molecule agonists, qHTS assay (AID 1346982). Also: nearly all actives have a fitted effect of over 35% in size. Also: potency is read from the fitted curve at half-maximal effect. An outline of the steps: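 Tox21 qHTS; PXR-Luc HepG2; compounds pinned from DMSO; 24 hr, 37 C; ONE-Glo luciferase detection, 30 min room temperature.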
Sequence of Nuclear receptor subfamily 1 group I member 2 (Homo sapiens) (O75469 whole entry, looked up): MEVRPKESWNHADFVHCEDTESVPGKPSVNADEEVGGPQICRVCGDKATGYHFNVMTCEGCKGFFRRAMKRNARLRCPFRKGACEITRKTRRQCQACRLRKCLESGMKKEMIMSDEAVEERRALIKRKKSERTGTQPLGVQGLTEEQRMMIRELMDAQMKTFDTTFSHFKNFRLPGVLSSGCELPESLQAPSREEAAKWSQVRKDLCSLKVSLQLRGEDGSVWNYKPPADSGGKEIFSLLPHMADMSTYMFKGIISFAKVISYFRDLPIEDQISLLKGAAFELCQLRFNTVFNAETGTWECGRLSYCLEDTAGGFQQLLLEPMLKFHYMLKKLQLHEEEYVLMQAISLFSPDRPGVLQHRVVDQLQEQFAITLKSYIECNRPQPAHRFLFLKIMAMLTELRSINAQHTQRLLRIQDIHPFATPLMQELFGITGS

Values without a mark were called inactive. Inconclusive results are not listed. Calls of active or inactive are those of the source. Unless noted, calls follow the shape of the dose curve; as a rule, active = well fitted curve in the direction sought with a large enough effect in the repeat runs; inconclusive = weak or mixed curves; inactive = no such curve, though single readings can be large; an effect the other way counts as inactive or inconclusive.

Sequence of Thyrotropin receptor (Homo sapiens) (P16473 whole entry, looked up): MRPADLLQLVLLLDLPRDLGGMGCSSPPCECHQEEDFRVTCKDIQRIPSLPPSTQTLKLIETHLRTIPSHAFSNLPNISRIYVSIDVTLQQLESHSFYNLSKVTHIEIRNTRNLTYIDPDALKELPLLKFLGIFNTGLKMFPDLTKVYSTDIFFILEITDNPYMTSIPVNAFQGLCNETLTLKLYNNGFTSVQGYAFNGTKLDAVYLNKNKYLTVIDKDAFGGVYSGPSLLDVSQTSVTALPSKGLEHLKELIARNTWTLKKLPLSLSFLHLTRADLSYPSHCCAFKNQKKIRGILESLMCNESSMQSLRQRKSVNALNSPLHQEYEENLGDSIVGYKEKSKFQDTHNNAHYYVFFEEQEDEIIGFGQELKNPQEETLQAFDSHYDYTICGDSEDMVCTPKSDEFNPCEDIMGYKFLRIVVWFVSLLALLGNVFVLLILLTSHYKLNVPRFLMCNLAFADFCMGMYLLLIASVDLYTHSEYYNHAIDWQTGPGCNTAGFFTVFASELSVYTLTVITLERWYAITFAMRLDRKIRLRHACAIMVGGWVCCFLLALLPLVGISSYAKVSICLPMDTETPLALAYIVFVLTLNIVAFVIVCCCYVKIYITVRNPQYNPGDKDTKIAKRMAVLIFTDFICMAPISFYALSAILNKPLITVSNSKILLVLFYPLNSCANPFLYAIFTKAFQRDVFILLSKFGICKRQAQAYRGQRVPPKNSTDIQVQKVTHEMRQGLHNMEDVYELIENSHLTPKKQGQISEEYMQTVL
Sequence of Progesterone receptor (Homo sapiens) (P06401 whole entry, looked up): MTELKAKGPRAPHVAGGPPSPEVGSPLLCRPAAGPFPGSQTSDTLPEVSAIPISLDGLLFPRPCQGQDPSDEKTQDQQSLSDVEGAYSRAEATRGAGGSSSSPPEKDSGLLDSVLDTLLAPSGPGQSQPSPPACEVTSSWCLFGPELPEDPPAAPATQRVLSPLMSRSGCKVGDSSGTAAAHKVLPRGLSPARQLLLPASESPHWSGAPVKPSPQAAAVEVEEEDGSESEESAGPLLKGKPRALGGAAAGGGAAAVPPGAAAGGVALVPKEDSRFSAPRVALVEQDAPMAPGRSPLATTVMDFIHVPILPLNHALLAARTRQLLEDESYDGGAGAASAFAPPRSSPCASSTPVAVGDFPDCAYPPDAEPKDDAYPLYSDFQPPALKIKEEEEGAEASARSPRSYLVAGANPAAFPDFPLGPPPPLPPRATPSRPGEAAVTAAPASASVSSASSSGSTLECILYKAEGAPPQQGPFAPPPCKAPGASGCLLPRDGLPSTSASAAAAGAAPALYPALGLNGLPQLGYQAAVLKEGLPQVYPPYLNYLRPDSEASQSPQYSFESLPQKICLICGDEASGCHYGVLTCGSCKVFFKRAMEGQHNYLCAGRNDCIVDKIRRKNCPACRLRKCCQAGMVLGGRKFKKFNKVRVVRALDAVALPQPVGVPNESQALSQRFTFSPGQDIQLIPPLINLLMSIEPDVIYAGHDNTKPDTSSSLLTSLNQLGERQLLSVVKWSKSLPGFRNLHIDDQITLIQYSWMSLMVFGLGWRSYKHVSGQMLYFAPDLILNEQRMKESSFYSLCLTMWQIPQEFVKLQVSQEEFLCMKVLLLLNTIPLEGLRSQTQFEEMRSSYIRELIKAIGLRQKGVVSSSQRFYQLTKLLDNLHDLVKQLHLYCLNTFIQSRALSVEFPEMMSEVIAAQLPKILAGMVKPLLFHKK

As for `O=C(Nc1ccc([N+](=O)[O-])cc1)Nc1ccc([N+](=O)[O-])cc1` (tested in a mixture with another compound), the Potency result in experiment [1], in [2], in experiment [3], in experiment [6], in experiment [7] and in experiment [8] was “inactive” in each case. For the same compound, the Potency result in [10], in experiment [11], in experiment [12] and in experiment [13] was “inactive” throughout. The call in experiment [4] and in experiment [9] was inactive. In addition, the Potency in [5] is 1.19 µM (active).

`Nc1ccc(Cl)c([N+](=O)[O-])c1`: the Potency result in experiment [3], in experiment [6], in [7], in experiment [8], in [15] and in experiment [10] was “inactive” in each case. The Potency result in [11], in [12] and in [13] was “inactive” throughout. Moreover, the compound was classed as inactive in experiment [4] and in [9]. Besides, the Potency in experiment [14] was 54.5 µM (active).

For the compound `CC(C)(c1ccc(Oc2ccc(N)cc2)cc1)c1ccc(Oc2ccc(N)cc2)cc1`, the Potency result in [16], in [1], in [6], in experiment [7], in experiment [8] and in [15] was “inactive” in each case. The Potency result in experiment [12] and in [13] was “inactive” in each case. Besides, the Potency in experiment [3] was 54.5 µM (active); in experiment [14], 27.3 µM (active). The compound was called inactive in [4] and in experiment [9].

Regarding `CC(=O)N(C)C`, the Potency result in experiment [5] is “inactive”.

`CC(C)(C)c1ccc(OC2CCCCC2O)cc1` (stereo not drawn): the Potency result in experiment [16], in [1], in experiment [2], in experiment [5], in experiment [6] and in [7] was “inactive” each time. Also, the Potency result in experiment [8], in experiment [15], in [11], in experiment [13] and in [17] was “inactive” throughout. Moreover, the compound was classed as inactive in experiment [4] and in [9].

In the case of `O=S(=O)(c1ccc(OCc2ccccc2)cc1)c1ccccc1O`, the Potency entry in experiment [16], in experiment [1], in experiment [7], in [8], in experiment [12] and in experiment [13] was “inactive” in each case. In addition, the Potency in experiment [14] was 48.6 µM (active); in [11] it was 61.1 µM (active); in [18], 43.3 µM (active). In [9], the compound was classed as inactive.

Consider `CCCCCc1ccc(O)cc1`, for which the Potency entry in experiment [16], in experiment [1], in [2], in experiment [3], in experiment [5] and in [6] was “inactive” throughout. The Potency result in [7], in [8], in experiment [11], in experiment [13] and in experiment [17] was “inactive” in each case. Besides, the call in experiment [4] and in experiment [9] was inactive.

For `Clc1nc(C(Cl)(Cl)Cl)c(Cl)c(Cl)c1Cl`, the Potency entry in experiment [16], in [1], in [3], in experiment [6], in [7] and in [8] was “inactive” each time. For the same compound, in experiment [19], the Potency result is “inactive”. The call in [4] and in experiment [9] was inactive. Besides, the Potency in experiment [18] and in experiment [13] was 30.6 µM (active) each time.

Take `Nc1ccc(N)c([N+](=O)[O-])c1`: the Potency in [3] was 30.6 µM (active); in [18] it was 40.9 µM (active); in [17], 54.5 µM (active). Also, the Potency entry in [5], in [12] and in [13] was “inactive” each time.

As for `CS(=O)(=O)c1ccc([C@@H](CC2CCCC2)C(=O)Nc2cnccn2)cc1Cl`, the Potency result in [12] and in experiment [13] was “inactive” in each case. Further, the Potency in experiment [18] was 61.1 µM (active).

For `O=[N+]([O-])c1ccc(O)c2ncccc12`, the Potency entry in experiment [1], in experiment [2], in [6], in experiment [7], in experiment [8] and in experiment [12] was “inactive” each time. The Potency is 11.9 µM (active) in experiment [3]; 0.531 µM (active) in experiment [14]; 0.531 µM (active) in experiment [5]; 8.41 µM (active) in experiment [18]; 5.96 µM (active) in [13]; 29.8 µM (active) in experiment [19]. Moreover, the result in experiment [4] and in experiment [9] was inactive.
